Screening results from PubChem.
CD40 NFkB inh: CD40 pathway inhibition in BL2 cells | BL2 NF-kB luciferase reporter, CD40L-induced, 4 h | inhibition, % at 10 µM | actives 0.94% (n = 83,000);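 active = mean inhibition of at least 50% with a set share of replicates also reaching that level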;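 also: 0% = neutral control wells and 100% = IKK inhibitor VII at 50 µM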
Active calls of the source: *; ! = not confirmed by another sample; [ ] = remark or other dose. The sample as a whole holds a higher share of hits than the screen did.

SMILES | CD40 NFkB inh
O=C(N[C@@H]1CC[C@@H](CCNS(=O)(=O)c2cccc(Cl)c2)O[C@H]1CO)c1ccc(F)cc1 | -1.6
CN(Cc1ccccc1)C(=O)COC(=O)c1cncc(Br)c1 | -3.7
CC1(C)CC(NS(=O)(=O)c2cccc3ccccc23)CC(C)(C)N1 | 5.7
CC(C)[C@@H](C)NC(=O)N(C)C[C@H]1OCc2ccccc2-c2c(n(C)c3ccccc23)C(=O)N([C@H](C)CO)C[C@@H]1C | 9.1
N#Cc1ccc(-c2ccc(C3[C@@H]4CN(C(=O)c5cccnc5)C[C@H]3N4)cc2)cc1 (stereo partly drawn) | 2.4[25 µM]
CC(C)CN(C(=O)COC(=O)c1cnc(Cl)c(Cl)c1)c1c(N)n(Cc2ccccc2)c(=O)[nH]c1=O | 41.5
C[C@@H]1CN([C@@H](C)CO)C(=O)c2c(c3ccccc3n2C)-c2ccccc2CO[C@@H]1CN(C)Cc1ccccc1C(F)(F)F | 61.8*[25 µM]
C[C@H]1CN(C)C(=O)c2cccc(N(C)C)c2O[C@H]1CN(C)S(C)(=O)=O | 2.8
CO[C@@H]1CN(C)C(=O)c2ccc(NC(=O)C3CCC3)cc2OC[C@H](C)N(Cc2ccccn2)C[C@H]1C | 5.7[25 µM]
O=C(Nc1ccccc1F)N1CCCCN2[C@H](C1)[C@@H](c1ccc(/C=C/c3ccccc3)cc1)[C@@H]2CO | -2.3[25 µM]
CC(=O)N1[C@H](CO)[C@H](c2ccccc2)[C@H]1CN(CC(C)C)C(=O)c1ccccn1 | -7.5[25 µM]
C/C=C/c1ccccc1[C@H]1[C@@H](C#N)N(S(=O)(=O)c2cccc(F)c2)[C@H]1CO | -5.1[25 µM]
C/C=C/c1cnc2c(c1)C(=O)N([C@H](C)CO)C[C@H](C)[C@@H](CN(C)C(=O)C1CCOCC1)O2 | -2.7[25 µM]
CN1c2ccc(-c3cccc(F)c3)cc2[C@H]2[C@H](CCN2C(=O)C2CCCC2)[C@H]1CO | 54.0*
Cc1ccc(C)c(C(=O)c2c(C)nc3sccn23)c1 | 8.7
N#C[C@@H]1[C@@H](c2ccc(C#Cc3ccc(F)cc3)cc2)[C@H](CO)N1C(=O)C1CCC1 | 0.8[25 µM]
O=C(NC1CC1)c1cccc(NC(=O)c2cn3ccccc3n2)c1 | -90.0
CCCNC(=O)Nc1ccc2c(c1)OC[C@@H](C)N(C(=O)C1CCOCC1)C[C@@H](C)[C@@H](OC)CN(C)C2=O | -2.0[25 µM]
COc1ccc2c3c(n(C)c2c1)[C@@H](CO)N(C(=O)c1ccccc1)CC31CCN(C(=O)c2ccccc2)CC1 | 5.2[25 µM]
O=C(c1ccc(F)cc1)N1C[C@@H]2N[C@H](C1)C2c1ccc(/C=C/c2ccccc2)cc1 (stereo partly drawn) | 50.1*![25 µM]
C[C@@H]1CN(C)C(=O)Cc2cc(N(C)C)ccc2O[C@H]1CN(C)C(=O)OC(C)(C)C | -0.8
COc1ccc(C(=O)N2C[C@@H]3[C@H](c4ccccc42)[C@H](CO)N3C(=O)c2cccc(F)c2)cc1 | 0.0
O=C(CCS(=O)(=O)c1ccccc1)Nc1ccc(N2CCOCC2)cc1 | -25.3
CC(C)NC(=O)Nc1ccc2c(c1)CC(=O)N(C)C[C@H](C)[C@H](CN(C)C)O2 | -3.1
CCCCCC(=O)N/N=C/c1ccc([N+](=O)[O-])o1 | 6.7
SMILES | CD40 NFkB inh
COc1ccc(C#Cc2ccc([C@@H]3[C@H](CO)N4CCCCN(C(=O)c5ccncc5)C[C@@H]34)cc2)cc1 | -18.9[25 µM]
COc1ccc2[nH]c(O)c(NC(C)=O)c2c1 | 6.9
C[C@@H]1CN([C@@H](C)CO)C(=O)c2ccccc2-c2ccccc2CO[C@H]1CN(C)Cc1ccccc1C(F)(F)F | 65.7*[25 µM]
Cc1ccc2nc(-c3cc(-c4ccccc4)no3)cn2c1 | 63.3*
CCOC(=O)c1c(C)c(C(=O)N2CCN(c3ccccc3)CC2)c(C)n1C | 8.0
CC(=O)Nc1ccc2c(c1)C(=O)N(C)C[C@H](C)[C@@H](CN(C)C)O2 | 33.5
CO[C@@H]1CN(C)C(=O)c2cc(NC(=O)C3CCC3)ccc2OC[C@@H](C)N(Cc2nccs2)C[C@H]1C | 0.6
N#C[C@@H]1[C@H](c2ccc(C#Cc3ccccc3F)cc2)[C@@H](CO)N1C(=O)C1CCCC1 | 94.2*
O=C(c1cccc(OCc2ccccc2)c1)N1CCOCC1 | -8.0
COc1cccc(-c2ccc(C3[C@@H]4CN(Cc5cccc(F)c5)C[C@H]3N4)cc2)c1 (stereo partly drawn) | 60.3*!
C[C@@H]1CN([C@H](C)CO)C(=O)c2c(c3ccccc3n2C)-c2ccccc2CO[C@@H]1CN(C)S(=O)(=O)c1ccc(F)cc1 | 5.9
O=C(Cc1ccccc1)N1CC[C@@H]2[C@H](CO)Nc3ccc(-c4cccc(F)c4)cc3[C@@H]21 | -22.1[25 µM]
CC(C)[C@@H](C)NC(=O)N(C)C[C@H]1OCc2ccccc2-c2c(n(C)c3ccccc23)C(=O)N([C@@H](C)CO)C[C@@H]1C | -3.2
CCCCCCCCNc1ncnc2ccccc12 | 10.0
O=C(Nc1ccccc1)N1CC(=O)N2[C@H](C1)[C@@H](c1ccc(C#CC3CCCCC3)cc1)[C@@H]2CO | 35.4[25 µM]
CNC[C@H]1Oc2c(NS(C)(=O)=O)cccc2C(=O)N(C)C[C@H]1C | -1.1
N#C[C@H]1[C@@H](c2ccc(C#Cc3cccc(F)c3)cc2)[C@H](CO)N1C(=O)C1CC1 | -0.9
